For some of these results: Potency and affinity values are given separately. Activity calls are given as the source filed them. Unless noted, no rule for the calls is given here.
Key:
[1] = antimalarial activity against Dd2 strain (AID 2302;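 active = growth inhibition above 50% at the single 2 µM test dose, taken to imply half-maximal potency below 2 µM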;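 also: 0% = DMSO untreated growth and 100% = chloroquine plus artemisinin killed control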); details: P. falciparum Dd2 in RBCs, LDH growth readout, 72 h; at 2 µM; active compounds read high
[2] = HepG2 cytotoxicity, primary screen, cytotoxicity control for P. falciparum antimalarial project, cell-based, ATP luminescence (AID 2303;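 active = inhibition above 50%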;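 also: 0% = DMSO wells and 100% = digitonin-killed cells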); details: HepG2 viability, 24-48 h, at 10 µM, active compounds read high
[3] = target: L-lactate dehydrogenase (Plasmodium falciparum (isolate CDC / Honduras)) (UniProt Q27743); assay: PfLDH activity inhibition – cell lysate, 3D7 strain, counter-screen for P. falciparum growth inhibition project (AID 2304);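 also: 0% = vehicle and 100% = reference inhibitor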; details: P. falciparum 3D7 crude extract, LDH APAD/NBT absorbance; at 2 µM; active compounds read high
[4] = inhibition of 3D7 malaria parasite growth – strain 3D7 (AID 2306);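 also: 0% = DMSO wells and 100% = chloroquine plus artemisinin control wells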; details: P. falciparum 3D7 erythrocytic growth, LDH absorbance, 72 h; at 2 µM; active compounds read high
[5] = target: Calcium-dependent protein kinase 1 (Plasmodium falciparum (isolate 3D7)) (UniProt P62344); assay: PfCDPK1 kinase inhibitors, biochemical, TCAMS library (AID 1159585; cut-off not given, nearly all actives have IC50 up to about 0.98 µM;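 also: inhibitors leave more ATP so luminescence rises with inhibition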); details: recombinant PfCDPK1, Kinase-Glo ATP depletion luminescence
[6] = target: Plasmodium falciparum protein kinase 6 (PK6, PF3D7_1337100) (UniProt Q8IDW1); assay: PfPK6 kinase inhibitors, biochemical, TCAMS library (AID 1159586); details: recombinant PfPK6, Kinase-Glo ATP depletion luminescence
[7] = target: Protein kinase 7 (PK7), Plasmodium falciparum 3D7 (PF3D7_0213400) (UniProt Q7YTF7); assay: inhibition of Plasmodium PK7 catalytic activity – biochemical, TCAMS antimalarial set, Kinase-Glo luminescence (AID 1159587); details: recombinant PfPK7, Kinase-Glo ATP depletion luminescence
[8] = target: Calcium-dependent protein kinase 4 (Plasmodium falciparum (isolate 3D7)) (UniProt Q8IBS5); assay: PfCDPK4 kinase inhibitors, biochemical, TCAMS library (AID 1159588; cut-off not given, nearly all actives have IC50 up to about 0.91 µM); details: recombinant PfCDPK4, Kinase-Glo ATP depletion luminescence
Sequence of Calcium-dependent protein kinase 4 (Plasmodium falciparum (isolate 3D7)) (Q8IBS5 whole entry, looked up): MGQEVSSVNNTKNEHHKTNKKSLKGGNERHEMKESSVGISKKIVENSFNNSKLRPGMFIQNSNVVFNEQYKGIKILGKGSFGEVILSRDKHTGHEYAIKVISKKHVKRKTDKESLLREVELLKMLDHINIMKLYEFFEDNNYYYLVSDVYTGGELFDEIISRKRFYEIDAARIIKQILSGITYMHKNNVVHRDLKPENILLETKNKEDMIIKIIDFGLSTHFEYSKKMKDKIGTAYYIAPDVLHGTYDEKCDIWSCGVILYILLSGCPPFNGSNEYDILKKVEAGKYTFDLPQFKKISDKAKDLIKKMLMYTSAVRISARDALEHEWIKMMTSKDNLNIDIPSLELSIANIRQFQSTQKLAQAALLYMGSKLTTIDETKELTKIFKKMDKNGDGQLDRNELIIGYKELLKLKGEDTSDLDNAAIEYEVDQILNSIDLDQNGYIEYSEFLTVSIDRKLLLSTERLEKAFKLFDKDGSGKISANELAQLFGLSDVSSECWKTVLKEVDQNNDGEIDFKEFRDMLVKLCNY

Sequence of L-lactate dehydrogenase (Plasmodium falciparum (isolate CDC / Honduras)) (Q27743 whole entry, looked up): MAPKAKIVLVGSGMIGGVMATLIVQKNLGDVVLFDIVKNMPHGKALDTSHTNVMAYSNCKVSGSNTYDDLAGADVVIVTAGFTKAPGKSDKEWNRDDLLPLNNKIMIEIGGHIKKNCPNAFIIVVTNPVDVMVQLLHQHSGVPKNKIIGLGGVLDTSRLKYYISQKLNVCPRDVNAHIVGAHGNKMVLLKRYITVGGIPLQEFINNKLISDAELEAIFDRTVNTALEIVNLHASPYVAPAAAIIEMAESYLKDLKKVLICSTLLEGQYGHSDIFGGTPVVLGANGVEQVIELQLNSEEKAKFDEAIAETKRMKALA
Sequence of Protein kinase 7 (PK7), Plasmodium falciparum 3D7 (PF3D7_0213400) (Q7YTF7 1-343): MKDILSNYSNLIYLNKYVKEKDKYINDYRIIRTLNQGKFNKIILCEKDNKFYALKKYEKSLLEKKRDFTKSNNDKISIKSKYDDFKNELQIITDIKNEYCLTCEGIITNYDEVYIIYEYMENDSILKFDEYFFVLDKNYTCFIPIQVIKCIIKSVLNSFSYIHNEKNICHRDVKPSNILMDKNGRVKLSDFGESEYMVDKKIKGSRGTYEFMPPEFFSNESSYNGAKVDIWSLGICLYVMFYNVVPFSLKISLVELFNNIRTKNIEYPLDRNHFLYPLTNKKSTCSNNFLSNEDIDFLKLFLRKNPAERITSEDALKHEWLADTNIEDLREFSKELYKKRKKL
Sequence of Calcium-dependent protein kinase 1 (Plasmodium falciparum (isolate 3D7)) (P62344 whole entry, looked up): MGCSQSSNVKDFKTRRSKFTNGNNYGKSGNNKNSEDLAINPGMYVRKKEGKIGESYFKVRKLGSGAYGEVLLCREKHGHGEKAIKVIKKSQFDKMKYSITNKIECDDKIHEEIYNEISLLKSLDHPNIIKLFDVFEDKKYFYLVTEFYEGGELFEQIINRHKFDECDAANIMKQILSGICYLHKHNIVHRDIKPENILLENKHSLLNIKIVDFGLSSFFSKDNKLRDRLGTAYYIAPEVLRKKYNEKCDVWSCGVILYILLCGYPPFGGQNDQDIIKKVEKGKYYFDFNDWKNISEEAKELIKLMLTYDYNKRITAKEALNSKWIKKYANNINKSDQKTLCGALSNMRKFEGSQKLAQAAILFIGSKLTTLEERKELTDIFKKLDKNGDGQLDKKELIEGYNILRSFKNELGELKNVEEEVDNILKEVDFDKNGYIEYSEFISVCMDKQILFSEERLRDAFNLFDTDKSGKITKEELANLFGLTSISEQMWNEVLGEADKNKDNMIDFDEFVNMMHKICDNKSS
Sequence of Plasmodium falciparum protein kinase 6 (PK6, PF3D7_1337100) (Q8IDW1 1-305): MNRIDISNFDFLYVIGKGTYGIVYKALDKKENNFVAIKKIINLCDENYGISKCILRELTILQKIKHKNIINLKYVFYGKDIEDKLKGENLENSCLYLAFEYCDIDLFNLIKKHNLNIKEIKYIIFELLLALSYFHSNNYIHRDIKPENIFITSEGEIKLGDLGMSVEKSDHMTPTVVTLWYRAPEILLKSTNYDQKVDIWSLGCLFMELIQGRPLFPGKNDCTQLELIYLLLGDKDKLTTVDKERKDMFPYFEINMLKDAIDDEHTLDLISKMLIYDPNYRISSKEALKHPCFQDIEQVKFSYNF

CN1CCN(c2ncnc3ccc(NC(=O)Nc4ccc(Cl)c(Cl)c4)cc23)CC1
inactive: inhibition [2] 7% | inhibition [3] -2% | outcome [5] | outcome [6] | outcome [7] | outcome [8]
active: growth inhibition [1] 89% | growth inhibition [4] 100%

COc1cccc(CNC[C@@H](O)[C@H](Cc2ccccc2)NC(=O)c2cc(C3CCCC3)cc(N3CCCCS3(=O)=O)c2)c1
active: growth inhibition [1] 83% | growth inhibition [4] 96%
inactive: inhibition [2] 7% | inhibition [3] 4% | outcome [5] | outcome [6] | outcome [7] | outcome [8]

COc1cc(Nc2ncc3c(C)nc(-c4cccc(Nc5ccc(CN6CCS(=O)(=O)CC6)cc5)c4)n3n2)cc(OC)c1OC
inactive: inhibition [2] 2% | inhibition [3] 2% | outcome [5] | outcome [6] | outcome [7] | outcome [8]
active: growth inhibition [1] 79% | growth inhibition [4] 90%

CC(=O)c1ccc(NC(=O)NNC(=O)c2ccc(CCN3CCC(c4nc(COCC(F)(F)F)c(-c5ccc(F)cc5)o4)CC3)cc2)cc1
inactive: growth inhibition [1] 27% | inhibition [2] 17% | inhibition [3] -10% | outcome [5] | outcome [6] | outcome [7] | outcome [8]
active: growth inhibition [4] 96%

CC(=O)C1=NN(c2ccc(C)cc2)C(c2cccs2)N1c1ccccc1 (stereo not drawn)
inactive: inhibition [2] -4% | inhibition [3] -4% | outcome [5] | outcome [6] | outcome [7] | outcome [8]
active: growth inhibition [1] 64% | growth inhibition [4] 89%

Oc1c(C(Nc2nc3ccccc3s2)c2ccccc2)ccc2cccnc12 (stereo not drawn)
active: growth inhibition [1] 83% | growth inhibition [4] 95%
inactive: inhibition [2] 45% | inhibition [3] -4% | outcome [5] | outcome [6] | outcome [7] | outcome [8]

CC(=NNC(=S)Nc1ccccc1Cl)c1ccccn1
active: growth inhibition [1] 99% | inhibition [2] 69% | growth inhibition [4] 100%
inactive: inhibition [3] 6% | outcome [5] | outcome [6] | outcome [7] | outcome [8]

COc1cc(F)c2ncc(Cl)c(CCN3CCC(NCc4cc5c(cn4)OCCO5)CC3)c2c1
inactive: inhibition [2] 2% | inhibition [3] -1% | outcome [5] | outcome [6] | outcome [7] | outcome [8]
active: growth inhibition [1] 57% | growth inhibition [4] 89%

O=C(Nc1ccc(Cl)cc1)N1CCN(C2CCCCC2)CC1
active: growth inhibition [4] 93%
inactive: growth inhibition [1] -6% | inhibition [2] 17% | inhibition [3] -3% | outcome [5] | outcome [6] | outcome [7] | outcome [8]

O=c1[nH]c2c(cc1CNC1CCCCC1)c(-c1cccc(F)c1)nn2-c1ccccc1
active: growth inhibition [1] 89% | growth inhibition [4] 95%
inactive: inhibition [2] 6% | inhibition [3] 7% | outcome [5] | outcome [6] | outcome [7] | outcome [8]

COc1cc(Cc2cnc(N)nc2N)cc(OCCCOc2ccccc2)c1OC
inactive: growth inhibition [1] 2% | inhibition [2] 7% | inhibition [3] -4% | outcome [5] | outcome [6] | outcome [7] | outcome [8]
active: growth inhibition [4] 94%

O=C(NC(c1ccc(Cl)cc1)c1ccc2cccnc2c1O)c1ccccc1 (stereo not drawn)
active: growth inhibition [1] 80% | growth inhibition [4] 87%
inactive: inhibition [2] 44% | inhibition [3] -2% | outcome [5] | outcome [6] | outcome [7] | outcome [8]

Cc1ncccc1C(=O)Nc1cccc(-c2cccc(-c3nc4c(C)cccc4[nH]3)c2)c1
active: growth inhibition [1] 69% | growth inhibition [4] 93%
inactive: inhibition [2] 6% | inhibition [3] 4% | outcome [5] | outcome [6] | outcome [7] | outcome [8]

COc1ccc2nccc([C@@H](O)CN3CCC(NCCNc4cccc(F)c4)CC3)c2c1
active: growth inhibition [1] 73% | growth inhibition [4] 98%
inactive: inhibition [2] 11% | inhibition [3] 0% | outcome [5] | outcome [6] | outcome [7] | outcome [8]

CC(Cl)=CCc1c(C)[nH]c2c(ccc3ccccc32)c1=O
active: growth inhibition [1] 96% | growth inhibition [4] 96%
inactive: inhibition [2] 24% | inhibition [3] 8% | outcome [5] | outcome [6] | outcome [7] | outcome [8]

Nc1c(Cl)cc(C(O)CNCCCCCOCCCc2ccc3ncccc3c2)cc1Cl (stereo not drawn)
active: growth inhibition [1] 77% | growth inhibition [4] 96%
inactive: inhibition [2] 24% | inhibition [3] -8% | outcome [5] | outcome [6] | outcome [7] | outcome [8]

Nc1ncc(-c2ccsc2)c2ccc(-c3cc(NCc4ccccc4)ncn3)cc12
active: growth inhibition [1] 86% | growth inhibition [4] 101%
inactive: inhibition [2] 0% | inhibition [3] 3% | outcome [5] | outcome [6] | outcome [7] | outcome [8]

CCc1cccc2sc(N3CCN(C(=O)c4ccc([N+](=O)[O-])o4)CC3)nc12
inactive: inhibition [2] 2% | inhibition [3] 0% | outcome [5] | outcome [6] | outcome [7] | outcome [8]
active: growth inhibition [1] 94% | growth inhibition [4] 97%

COc1cc2nc(NCc3ccc(S(N)(=O)=O)cc3)nc(Nc3ccc(Oc4ccccc4)cc3)c2cc1OC
active: growth inhibition [1] 100% | growth inhibition [4] 101%
inactive: inhibition [2] 14% | inhibition [3] -3% | outcome [5] | outcome [6] | outcome [7] | outcome [8]

CCCCCCNC(=O)C1Cc2c([nH]c3ccc(C)cc23)C2(CCN(CCc3ccccc3)CC2)N1 (stereo not drawn)
active: growth inhibition [4] 85%
inactive: growth inhibition [1] 24% | inhibition [2] 31% | inhibition [3] 4% | outcome [5] | outcome [6] | outcome [7] | outcome [8]

CCCC(C)Nc1nc(C)cc(N[C@@H](Cc2ccccc2)C(=O)NCc2ccc(C)cc2)n1 (stereo partly drawn)
active: growth inhibition [1] 93% | growth inhibition [4] 101%
inactive: inhibition [2] 22% | inhibition [3] 5% | outcome [5] | outcome [6] | outcome [7] | outcome [8]

CN1CCC(NCc2cccc(-c3ccc(S(=O)(=O)NCCN4CCCC4)s3)c2)CC1
inactive: growth inhibition [1] 1% | inhibition [2] 10% | inhibition [3] -5% | outcome [5] | outcome [6] | outcome [7] | outcome [8]
active: growth inhibition [4] 91%

O=S(=O)(c1cccc2cccnc12)N1CCN(C2CCCCC2)CC1
inactive: growth inhibition [1] 10% | inhibition [2] 15% | inhibition [3] 1% | outcome [5] | outcome [6] | outcome [7] | outcome [8]
active: growth inhibition [4] 96%

Cc1cc(CN2CC[C@H](NC(=O)c3ccc(Cl)c(Cl)c3)C2)ccc1OCCN1CCCC1
inactive: inhibition [3] 0% | outcome [5] | outcome [6] | outcome [7] | outcome [8]
active: growth inhibition [1] 92% | inhibition [2] 56% | growth inhibition [4] 101%

O=C(Nc1ccc(Cn2ncc(N3CCCNCC3)c(Cl)c2=O)cc1)Nc1cc(F)cc(C(F)(F)F)c1
active: growth inhibition [4] 101%
inactive: growth inhibition [1] 44% | inhibition [2] 35% | inhibition [3] 4% | outcome [5] | outcome [6] | outcome [7] | outcome [8]

COc1ccccc1CC1CCCN(C2CCC(NC(=O)c3cc4ccccc4[nH]3)CC2)C1 (stereo not drawn)
inactive: growth inhibition [1] 21% | inhibition [2] 23% | inhibition [3] -2% | outcome [5] | outcome [6] | outcome [7] | outcome [8]
active: growth inhibition [4] 98%

Cn1nc(-c2ccc(CN[C@@H]3CCc4ccc(O)cc43)cc2)c2cnc(NC3CCCC3)nc21
inactive: growth inhibition [1] 8% | inhibition [2] 12% | inhibition [3] 0% | outcome [5] | outcome [6] | outcome [7] | outcome [8]
active: growth inhibition [4] 97%

CN(C)c1ccc(C=CC(=O)NC(=O)c2ccccc2O)cc1
active: growth inhibition [1] 97% | growth inhibition [4] 92%
inactive: inhibition [2] 6% | inhibition [3] -1% | outcome [5] | outcome [6] | outcome [7] | outcome [8]

CN1CCCN(Cc2cccc(-c3cccc(NC(=O)c4ccc(Cl)cc4)c3)c2)CC1
inactive: growth inhibition [1] 44% | inhibition [2] 35% | inhibition [3] 2% | outcome [5] | outcome [6] | outcome [7] | outcome [8]
active: growth inhibition [4] 100%

Cc1[nH]c(C)c(-c2ccc(Oc3cccc(Cl)c3)cc2)c(=O)c1Cl
active: growth inhibition [1] 97% | growth inhibition [4] 99%
inactive: inhibition [2] 40% | inhibition [3] -3% | outcome [5] | outcome [6] | outcome [7] | outcome [8]

CC(C)(C)C/C=C\c1ccc(C(=O)NCC2CC2)cc1
active: growth inhibition [1] 88% | growth inhibition [4] 94%
inactive: inhibition [2] 0% | inhibition [3] -2% | outcome [5] | outcome [6] | outcome [7] | outcome [8]

Cc1cc(C(F)(F)F)n2nc(C(=O)N(Cc3cncn3Cc3cccc(F)c3)CC3CC3)cc2n1
active: growth inhibition [1] 92% | growth inhibition [4] 101%
inactive: inhibition [2] -2% | inhibition [3] 3% | outcome [5] | outcome [6] | outcome [7] | outcome [8]

c1ccc(OCCOc2ccc(Nc3ccnc4cc5ccccc5cc34)cc2)cc1
inactive: inhibition [2] 44% | inhibition [3] 7% | outcome [5] | outcome [6] | outcome [7] | outcome [8]
active: growth inhibition [1] 96% | growth inhibition [4] 102%

Cc1cc(N[C@@H](Cc2ccccc2)C(=O)NCc2cccs2)nc(NCCc2ccccn2)n1
inactive: growth inhibition [1] 49% | inhibition [2] -4% | inhibition [3] -2% | outcome [5] | outcome [6] | outcome [7] | outcome [8]
active: growth inhibition [4] 93%

COc1ccc(NC(=O)NC2CCN(CCCCCNC(=O)/C=C/c3ccc(Cl)c(Cl)c3)CC2)cc1
inactive: growth inhibition [1] 1% | inhibition [2] 5% | inhibition [3] 0% | outcome [5] | outcome [6] | outcome [7] | outcome [8]
active: growth inhibition [4] 96%

CC1(C)N=C(N)N=C(N)N1OCCSCc1cc(Cl)sc1Cl
active: growth inhibition [1] 72% | inhibition [2] 70% | growth inhibition [4] 93%
inactive: inhibition [3] -2% | outcome [5] | outcome [6] | outcome [7] | outcome [8]

Nc1nc2c(ncn2OC[C@H](CO)OCP(=O)(O)O)c(=O)[nH]1
active: growth inhibition [1] 61% | growth inhibition [4] 94%
inactive: inhibition [2] 5% | inhibition [3] -4% | outcome [5] | outcome [6] | outcome [7] | outcome [8]

CCc1nc(N)nc(N)c1CCCOc1ccccc1Cl
inactive: growth inhibition [1] 13% | inhibition [3] 1% | outcome [5] | outcome [6] | outcome [7] | outcome [8]
active: inhibition [2] 61% | growth inhibition [4] 92%

CS(=O)(=O)Nc1cccc(-c2cnc3[nH]cc(-c4ccc(C(=O)O)cc4)c3c2)c1
inactive: inhibition [2] -11% | inhibition [3] 0% | outcome [5] | outcome [6] | outcome [7] | outcome [8]
active: growth inhibition [1] 82% | growth inhibition [4] 98%

Cc1ccc2[nH]c3c(NCCCN4CCOCC4)ncnc3c2c1
active: growth inhibition [4] 101%
inactive: growth inhibition [1] 9% | inhibition [2] -1% | inhibition [3] -3% | outcome [5] | outcome [6] | outcome [7] | outcome [8]

O=C(Nc1ccc(NC2=NCCN2)cc1)c1ccc(C(=O)Nc2ccc(NC3=NCCN3)cc2)cc1
active: growth inhibition [1] 86% | growth inhibition [4] 91%
inactive: inhibition [2] 15% | inhibition [3] -8% | outcome [5] | outcome [6] | outcome [7] | outcome [8]

Source: PubChem BioAssay
